Bioassay records deposited in PubChem by National Center for Advancing Translational Sciences (NCATS).
Sampled rows, rich in hits. Any-hit rate of the full collection: about 0.97%.
CCT modulator – changes cytosolic chaperonin activity | purified chaperonin ATPase assay, HTRF ADP detection, 30 min | activity change, % (test concentration not listed), hits read low | hit rate 0.3% among 360,000 | AID 651819; in the data active means activity change below about -30%; further: on the % scale 0 is the no-effect control and ±100 the full control effect
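TRiC (40 or 20 nM final, by batch activity) in 30 mM Tris pH 7.4, 100 mM KCl, 5 mM MgCl2, 1 mM DTT was treated with compound at 76 uM single dose, then 10 uM ATP, 30 min at 37 °C. ADP was read by HTRF Transcreener.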
Epigenetic reg – epigenetic control regulation, reporter derepression; AID 1865; hit rate 0.2% among 280,000; Potency, µM (top dose mostly 53.9 µM), inactives show at the highest dose GFP activation, usual class: activators; murine LDR cells, GFP reporter derepression, 30 h; further: potency means the concentration at half of the fitted maximal effect; % of control where 0% means no effect; nearly all actives have a fitted effect of over 60% in size
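Reporter derepression read as number of fluorescent GFP-positive objects, 20-120 um in size, counted by laser-scanning cytometer. Mouse LDR line with an epigenetically silenced CMV-GFP locus; compound incubation 30 h, 37 C.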
pAkt inh – inhibitors of Akt phosphorylation | Neuro2A IGF-stimulated pAkt S473 HTRF, 20 min; active compounds read low | activity change, % for hits at 50 µM | hit rate 0.32% among 360,000; in the data active means activity change below about -80%; inconclusive means mostly about -51% to -80%; further: on the % scale 0 is the no-effect control and ±100 the full control effect
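Neuro2A cells (4,500/well, DMEM with 0.5% FBS) were treated with compound at a single 50 µM final concentration, stimulated with 6 nM IGF for 20 min at 37 °C, and lysed. Phospho-Akt Ser473 was read by HTRF as 665/615 ratio ×10^4.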
uPA surface inh – cell surface uPA generation inhibition | cell surface uPA generation assay, qHTS | Potency, µM (doses to about 38.3 µM), without a hit: at the top dose activity change, negative = inhibition, actives largely listed as inhibitors | hit rate 0.31% among 330,000; active means well fitted inhibition curve with a large enough effect; inconclusive means small, poorly fitted or top-dose-only effect; inactive means no such curve, though single readings can be large or run the other way; tested in mouse RAW 264.7 cells; further: potency means the concentration at half of the fitted maximal effect; on the % scale 0 is the no-effect control and ±100 the full control effect; nearly all actives have a fitted effect of over 55% in size
MmCpn inh – blocks the Methanococcus maripaludis chaperonin Mm-Cpn; purified Mm-Cpn ATPase, ADP Transcreener TR-FRET; Potency, µM (series often up to 76.9 µM), for the others: top-dose activity, negative = inhibition, actives largely listed as inhibitors; hit rate 0.031% among 330,000; AID 504842; further: potency means the concentration at half of the fitted maximal effect; on the % scale 0 is the no-effect control and ±100 the full control effect; nearly all actives have a fitted effect of over 80% in size
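Measured: ADP formation by purified Mm-CPN. Conditions: 25 nM protein, 10 uM ATP, Tris pH 7.4 with Mg2+, K+ and DTT, 37°C for 30 min. Detection: Transcreener HTRF after 30 min at room temperature.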
MBNL1 CUG block – MBNL1-poly(CUG) RNA binding inhibition | Q9NR56 | TR-FRET MBNL1-His/biotin-(CUG)12 binding, 665/545 ratio | Potency, µM (series often up to 57.5 µM), for the others: top-dose activity change, negative = inhibition, most hits filed as inhibitors | hit rate 0.036% among 280,000 | AID 2675; active means well fitted inhibition curve with a large enough effect in the signal ratio, with a control signal flat, not every such curve was filed as active; inconclusive means small, poorly fitted or top-dose-only effect, or effect the other way, or a change in a side signal; inactive means no such curve, though single readings can be large or run the other way; the % refers to the signal ratio; further: potency means the concentration at half of the fitted maximal effect; on the % scale 0 is the no-effect control and ±100 the full control effect
Target sequence (Q9NR56 whole entry, looked up): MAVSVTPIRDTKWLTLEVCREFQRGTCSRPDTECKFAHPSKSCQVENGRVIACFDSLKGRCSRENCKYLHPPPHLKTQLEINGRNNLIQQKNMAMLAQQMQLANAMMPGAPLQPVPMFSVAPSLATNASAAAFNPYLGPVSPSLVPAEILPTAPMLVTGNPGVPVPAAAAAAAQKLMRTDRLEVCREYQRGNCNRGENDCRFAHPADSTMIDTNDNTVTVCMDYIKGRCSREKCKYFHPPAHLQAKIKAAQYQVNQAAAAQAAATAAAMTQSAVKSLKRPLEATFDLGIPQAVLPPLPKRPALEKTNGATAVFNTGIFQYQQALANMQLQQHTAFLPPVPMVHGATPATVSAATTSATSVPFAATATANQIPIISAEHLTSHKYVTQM
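MBNL1-His + Biotin-(CUG)12, cpd titration 92 nM–58 uM; Tb anti-His Ab 0.055 ng/ul, SA-XL665 5 nM (final); 60 min RT; ratiometric 665/545 nm, Ex 340 nm; normalized to buffer and full-complex controls.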
* hit, by the source's call; i = inactive; ? = inconclusive; · = not tested or not shown; ! = not confirmed by another sample; [ ] = another dose, or the depositor's remark. Unless noted, the call rests on the fitted dose curve; in most records, active means well fitted curve in the direction sought with a large enough effect; inconclusive means small, poorly fitted or top-dose-only effect, or another doubt; inactive means no such curve, though single readings can be large; an effect the other way counts as inactive or inconclusive.

SMILES	CCT modulator	Epigenetic reg	pAkt inh	uPA surface inh	MmCpn inh	MBNL1 CUG block
NC(=O)C1CCN(c2nc(-c3ccc(Cl)cc3)cs2)CC1	·	·	·	·	-2.2%	·
CNc1ccc2ncc(-c3ccccc3NC(C)=O)n2n1	-3.1	·	i	·	·	·
Cc1ccc(OCC(=O)NC2CC(C)(C)NC(C)(C)C2)cc1C	-2.1	6.5%	i	0.5%	0.4%	-23.8%
O=C(CSCc1ccc(Cl)cc1)N/N=C/c1ccc(OCC(=O)Nc2ccccc2)cc1	-53.4*	2.4%	i	-5.2%	-2.1%	2.8%
CCOC(=O)c1ccc(Nc2cc(C)nc(-c3ccccc3)n2)cc1	-0.2	·	i	5.01µM*	-4.5%	10.7%
O=C(Cc1ccc(Br)cc1)N1CCN(C(=O)c2ccccc2)CC1	-1.6	·	i	-11.0%	0.3%	·
Cc1ccc(CNS(=O)(=O)c2ccc3c(c2)NC(=O)CS3)cc1	-73.6*	·	·	-0.7%	3.1%	-7.9%
CCOc1ccccc1NC(=O)c1c(NC(=O)C(C)Oc2ccc(Cl)cc2)sc2c1CCCCC2 (stereo not given)	·	-0.8%	·	·	·	·
COC1(C#CC2C=CC(OC(C)=O)C(COC(C)=O)O2)CCCCC1 (stereo not given)	·	0.0%[10.1 µM]	·	·	·	·
COc1ccc(OC)c(-n2c(SCC(=O)Nc3cccc(S(N)(=O)=O)c3)nc3ccccc3c2=O)c1	-39.9*	0.0%	i	2.1%	-6.9%	·
CCCCn1nnnc1C1(C)CCC(=O)N1Cc1cccc(F)c1 (stereo not given)	-0.9	·	i	·	·	·
COc1ccc(C(=O)NNC(=O)c2ccccn2)cc1	-0.5	-0.9%	i	3.16µM*	-9.9%	-24.6%
CC(=O)Nc1ccc(-c2ccnc3c2CC(C)(C(=O)NCCc2ccccc2)O3)cc1 (stereo not given)	-2.7	·	i	·	·	·
O=Cc1c2[nH]c3ccccc3c2cc2[nH]c3ccccc3c12	·	12.6µM*!	·	·	·	·
CCn1nccc1NC(=O)c1ccc2sc([C@@H]3O[C@H](CO)[C@H](O)[C@H](O)[C@H]3O)nc2c1	-0.6	·	i	·	·	·
CCCCOC(=O)c1cccc(NC(=O)CC)c1	-0.1	-2.0%	-112.3%*	-0.8%	0.4%	-3.1%
COc1ccc(-c2cn3nc(N4CCC(C(=O)Nc5ccc(C)cc5)CC4)sc3n2)cc1	·	0.0%	·	·	·	·
CCOC(=O)CC1C(=O)NCCN1c1nc2ccc(C)cn2c(=O)c1/C=C1\SC(=S)N(C(C)CC)C1=O (stereo not given)	·	-3.1%	·	·	-0.9%	15.4%
CC(=O)c1cn(CC(=O)Nc2ccccc2C)c2ccccc12	-0.9	0.0%	-111.3%*	-4.2%	-0.7%	18.3%
COc1cc(C(=O)Nc2cccc(-c3nc4cc(C)ccc4o3)c2C)cc(OC)c1OC	-1.3	-0.9%	-104.9%*	-3.2%	-19.4%	141.7%
O=C(CCC(=O)c1ccc(F)cc1)Nc1ccc(Cl)cc1	·	-1.1%	·	·	·	·
CCOC(=O)C1=C(C)OC(N)=C(C#N)C1C1CCCCC1 (stereo not given)	-9.4	-1.9%	-117.7%*	-6.8%	2.7%	-8.7%
O=C(/C=C/c1ccccc1)Nc1ccc(Br)cn1	-0.2	-2.6%	i	1.58µM*	-1.8%	3.1%
CCc1ccccc1N(CC)C(=O)CCc1nc(-c2ccc(C)cc2)no1	-1.9	4.9%	-116.3%*	11.6%	0.8%	4.4%
Cc1cccc(-n2ncc3c(NC4CCCC4)ncnc32)c1	·	3.1%	·	·	·	·
Cc1cccc(N2CCN(C3C(=O)Nc4ccccc4-n4nnnc43)CC2)c1C (stereo not given)	·	·	i	·	·	·
COC(=O)C(O)(CC(=O)Nc1ccccc1OC)C(F)(F)F (stereo not given)	1.0	3.1%	-99.2%*	-0.2%	-0.1%	13.2%
